Target: DNA 5-C-methyltransferase (murine, Friend erythroleukemia cells) (Mus musculus, UniProt P13864 P13864:1-1620)
Assay: same rate as unmethylated A
Conditions: protein: extract; tags: 0.3 M NaCl nuclear extract, 100,000 x g supernatant; single approx. 190 kDa species forming covalent complexes; homodimer, no analogous stem-loop; ssDNA; 5mC at 7

Chain of DNA 5-C-methyltransferase (murine, Friend erythroleukemia cells) (P13864 whole entry, one chain of several): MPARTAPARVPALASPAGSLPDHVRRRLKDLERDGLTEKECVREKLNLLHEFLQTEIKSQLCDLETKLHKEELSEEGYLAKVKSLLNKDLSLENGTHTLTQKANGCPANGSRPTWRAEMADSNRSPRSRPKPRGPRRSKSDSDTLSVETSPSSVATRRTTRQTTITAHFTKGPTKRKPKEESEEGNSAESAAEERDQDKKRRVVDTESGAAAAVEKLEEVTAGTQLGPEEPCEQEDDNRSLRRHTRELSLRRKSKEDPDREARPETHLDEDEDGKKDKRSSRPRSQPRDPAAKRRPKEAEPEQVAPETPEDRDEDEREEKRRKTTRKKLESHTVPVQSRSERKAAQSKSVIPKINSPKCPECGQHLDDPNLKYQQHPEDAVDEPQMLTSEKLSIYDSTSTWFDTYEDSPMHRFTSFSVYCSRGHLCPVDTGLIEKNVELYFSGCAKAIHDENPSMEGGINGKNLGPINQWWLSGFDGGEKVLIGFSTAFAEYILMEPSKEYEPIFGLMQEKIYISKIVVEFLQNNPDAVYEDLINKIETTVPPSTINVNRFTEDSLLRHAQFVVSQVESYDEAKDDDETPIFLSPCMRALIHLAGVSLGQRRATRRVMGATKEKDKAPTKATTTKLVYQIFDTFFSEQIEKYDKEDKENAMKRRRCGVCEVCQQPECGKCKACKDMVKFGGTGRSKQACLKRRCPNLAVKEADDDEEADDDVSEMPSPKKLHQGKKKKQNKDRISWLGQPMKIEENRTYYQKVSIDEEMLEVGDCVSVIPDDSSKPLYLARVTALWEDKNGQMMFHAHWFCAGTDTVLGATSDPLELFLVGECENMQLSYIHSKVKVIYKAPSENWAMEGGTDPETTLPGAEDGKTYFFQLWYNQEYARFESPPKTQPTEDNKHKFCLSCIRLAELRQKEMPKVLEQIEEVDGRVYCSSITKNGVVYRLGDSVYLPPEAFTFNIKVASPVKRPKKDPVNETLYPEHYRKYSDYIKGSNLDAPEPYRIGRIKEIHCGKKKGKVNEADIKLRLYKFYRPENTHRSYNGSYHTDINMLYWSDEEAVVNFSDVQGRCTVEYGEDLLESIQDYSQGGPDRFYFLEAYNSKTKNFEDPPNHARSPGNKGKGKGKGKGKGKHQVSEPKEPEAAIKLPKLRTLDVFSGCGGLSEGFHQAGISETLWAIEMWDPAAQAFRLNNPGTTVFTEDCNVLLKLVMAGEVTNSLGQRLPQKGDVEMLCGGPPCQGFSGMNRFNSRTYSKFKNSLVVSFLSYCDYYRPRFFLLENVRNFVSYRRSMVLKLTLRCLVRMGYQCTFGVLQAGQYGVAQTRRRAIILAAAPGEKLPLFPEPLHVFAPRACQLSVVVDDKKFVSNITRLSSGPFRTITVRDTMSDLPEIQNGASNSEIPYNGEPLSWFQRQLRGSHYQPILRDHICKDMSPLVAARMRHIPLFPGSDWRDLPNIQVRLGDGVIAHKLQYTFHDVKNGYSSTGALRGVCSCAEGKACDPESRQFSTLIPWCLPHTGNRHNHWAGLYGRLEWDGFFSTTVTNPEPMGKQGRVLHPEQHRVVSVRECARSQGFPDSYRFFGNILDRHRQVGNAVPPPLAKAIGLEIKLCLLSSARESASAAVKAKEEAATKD

In the case of ATTGCGCTACTCGGATCCGGCCAT, the binding signal is reported as 1 relative to A.

Reference: US5652105, “Substrate for detection of mammalian 5-C-DNA methyltransferase” (Health Research, Inc.)
